Laboratory results published in PubChem BioAssay (NCI).
This is part of a sample that, as a whole, favours compounds with a hit. Of some 79,000 tested, about 15% had one in any assay. A number with no mark means an inactive call. Active and inactive are the calls of the source. Rule as the data show it: active = growth inhibition above about 70%; inactive = the rest.

Assays:
[1] = NCI Yeast Anticancer Drug Screen. Data for the rad50 strain (AID 155);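 also: 0% = growth of vehicle-only cultures of the same strain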; settings: S. cerevisiae rad50 strain growth inhibition; at 50.0 µM; hits give high values
Procedure, shortened: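 DNA repair mutant yeast, compound exposure, growth read-out; inhibition is taken relative to vehicle.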

[2] = NCI Yeast Anticancer Drug Screen. Data for the mec2-1 strain (AID 157); settings: S. cerevisiae mec2-1 strain, at 50.0 µM, hits give high values
Procedure, shortened: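 Test agents were screened against the mec2-1 yeast strain, with defined DNA repair or cell cycle alteration. Growth was scored as inhibition against vehicle-only controls.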

[3] = NCI Yeast Anticancer Drug Screen. Data for the sgs1 mgt1 strain (AID 161);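 also: 0% = growth of cultures given vehicle only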; settings: S. cerevisiae sgs1 mgt1 strain, at 50.0 µM, hits give high values
Procedure, shortened: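 Test agents were incubated with a DNA-repair-mutant yeast strain. Growth was then read and compared against vehicle-treated controls.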

[4] = NCI Yeast Anticancer Drug Screen. Data for the cln2 rad14 strain (AID 165);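 also: 0% = growth equal to vehicle treated cultures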; settings: S. cerevisiae cln2 rad14 strain, at 50.0 µM, hits give high values
Procedure, shortened: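 Growth of compound-exposed yeast (cln2 rad14 genotype) measured and expressed as inhibition relative to vehicle.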

[5] = NCI Yeast Anticancer Drug Screen. Data for the bub3 strain (AID 167); settings: S. cerevisiae bub3 mutant strain, at 50.0 µM, hits give high values
Procedure, shortened: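 In this screen, a yeast mutant lacking normal mitotic checkpoint function is challenged with compound. Relative growth versus vehicle gives the inhibition value.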

[6] = NCI Yeast Anticancer Drug Screen. Data for the mlh1 rad18 strain (AID 175); settings: S. cerevisiae mlh1 rad18 strain growth inhibition; at 50.0 µM; hits give high values
Procedure, shortened: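 In this whole-cell yeast screen, a strain with altered DNA damage repair is challenged with compound, and its growth is measured against matched vehicle-treated controls.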

CCOC(=O)C12CCC(=O)C=C1CN(C)CC2 (stereo unspecified)
growth inhibition [1]: -2.25%
growth inhibition [2]: 0.1%
growth inhibition [3]: -3.3%
growth inhibition [4]: -17.1%
growth inhibition [5]: -13.2%
growth inhibition [6]: 0.8%

O=C(O)C(=O)O.[NH2-].[NH2-].[Pt+2]
growth inhibition [1]: 8.3%
growth inhibition [2]: -4.9%
growth inhibition [3]: 0.15%
growth inhibition [4]: -5.05%
growth inhibition [5]: 2.6%
growth inhibition [6]: -3.8%

CC(=O)O[C@H]1C(=O)[C@@]2(C)[C@H]([C@H](OC(=O)c3ccccc3)[C@@]3(O)C[C@H](O)C(C)=C1C3(C)C)[C@]1(OC(C)=O)CO[C@@H]1C[C@@H]2O
growth inhibition [1]: 8.05%
growth inhibition [2]: -10.9%
growth inhibition [3]: 6%
growth inhibition [4]: 8.35%
growth inhibition [5]: 12.5%
growth inhibition [6]: -0.15%

C=[CH][Pb]([CH]=C)([CH]=C)[O]C(C)=O
growth inhibition [1]: 97.2% (active)
growth inhibition [2]: 98% (active)
growth inhibition [3]: 97.9% (active)
growth inhibition [4]: 98.8% (active)
growth inhibition [5]: 98.2% (active)
growth inhibition [6]: 99% (active)

COC(=O)C1=C(C)NC(C)=C2C(=O)Oc3ccccc3C12 (stereo unspecified)
growth inhibition [1]: 4.75%
growth inhibition [2]: -9.65%
growth inhibition [3]: -7.5%
growth inhibition [4]: 6.6%
growth inhibition [5]: -6.8%
growth inhibition [6]: 1.4%

CN1CCC(O)(c2ccccc2)C(C(O)c2ccccc2)C1 (stereo unspecified)
growth inhibition [1]: 5.2%
growth inhibition [2]: -21.7%
growth inhibition [3]: 17.9%
growth inhibition [4]: -8.55%
growth inhibition [5]: -23.9%
growth inhibition [6]: -20.6%

COc1cc(-c2ccc(N)c(OC)c2)ccc1N
growth inhibition [1]: 26.7%
growth inhibition [2]: 7.9%
growth inhibition [3]: 20.2%
growth inhibition [4]: 5.8%
growth inhibition [5]: -2.45%
growth inhibition [6]: 30.1%

CCC1(CCNC(=O)CCl)C(=O)NC(=O)NC1=O
growth inhibition [1]: 3.05%
growth inhibition [2]: -4.5%
growth inhibition [3]: 6.8%
growth inhibition [4]: -38.1%
growth inhibition [5]: 4.55%
growth inhibition [6]: -8.6%

O=[As](c1ccccc1Br)(c1ccccc1Br)c1ccccc1Br
growth inhibition [1]: 70%
growth inhibition [2]: 19.2%
growth inhibition [3]: 58.7%
growth inhibition [4]: 13.4%
growth inhibition [5]: 22.2%
growth inhibition [6]: 20.9%

COC1CCC2NCCNC2C1 (stereo unspecified)
growth inhibition [1]: 6.35%
growth inhibition [2]: -6%
growth inhibition [3]: -9.85%
growth inhibition [4]: -22.9%
growth inhibition [5]: -8.7%
growth inhibition [6]: 2.5%

CCOP(=O)(CC(=O)C1CC1)OCC
growth inhibition [1]: -28.8%
growth inhibition [2]: -20.5%
growth inhibition [3]: -26.2%
growth inhibition [4]: -21.9%
growth inhibition [5]: -20.9%
growth inhibition [6]: -43.1%

COc1ccc2c(c1)C13CCCCC1C(C2)[N+](C)([O-])CC3 (stereo unspecified)
growth inhibition [1]: -6.8%
growth inhibition [2]: -19.1%
growth inhibition [3]: 6.35%
growth inhibition [4]: -38.1%
growth inhibition [5]: -10.9%
growth inhibition [6]: 4.95%

O=C(O)C(O)(c1ccccc1)c1ccco1 (stereo unspecified)
growth inhibition [1]: 12.8%
growth inhibition [2]: 1.8%
growth inhibition [3]: -5.25%
growth inhibition [4]: 21.3%
growth inhibition [5]: -28.9%
growth inhibition [6]: 12.7%

O=C(O)/C=C/C(=O)O.[Ni]
growth inhibition [1]: -13.8%
growth inhibition [2]: -21.6%
growth inhibition [3]: -28.1%
growth inhibition [4]: -45.5%
growth inhibition [5]: 0.35%
growth inhibition [6]: 0.5%

CC[As](=O)(O)CCCc1ccccc1
growth inhibition [1]: 5.55%
growth inhibition [2]: 32.9%
growth inhibition [3]: 14.9%
growth inhibition [4]: 3.1%
growth inhibition [5]: -0.15%
growth inhibition [6]: -2.05%

CC(=O)CC(C)=O.CC(=O)CC(C)=O.[Co]
growth inhibition [1]: -31.9%
growth inhibition [2]: -41%
growth inhibition [3]: -8%
growth inhibition [4]: -133%
growth inhibition [5]: -52.3%
growth inhibition [6]: 0.7%

CCCCC1(CCC)C(=O)NC(=O)NC1=O
growth inhibition [1]: 9.8%
growth inhibition [2]: 9.5%
growth inhibition [3]: 1%
growth inhibition [4]: 13.7%
growth inhibition [5]: 1%
growth inhibition [6]: 15.8%

CCC(=O)c1ccc(N)cc1
growth inhibition [1]: 7.95%
growth inhibition [2]: 4.45%
growth inhibition [3]: 2.15%
growth inhibition [4]: -26.4%
growth inhibition [5]: -4.8%
growth inhibition [6]: 6.25%

Nc1cccc2c1Cc1cc([N+](=O)[O-])ccc1-2
growth inhibition [1]: 8.1%
growth inhibition [2]: -37.2%
growth inhibition [3]: 17.6%
growth inhibition [4]: -14.4%
growth inhibition [5]: 3.6%
growth inhibition [6]: -1.4%

CC1(C)N=C(N)N=C(N)N1c1ccc(CCc2cc(Cl)ccc2S(=O)(=O)F)c(Cl)c1
growth inhibition [1]: 99.5% (active)
growth inhibition [2]: 99.7% (active)
growth inhibition [3]: 99.7% (active)
growth inhibition [4]: 99.2% (active)
growth inhibition [5]: 99.3% (active)
growth inhibition [6]: 99.5% (active)

O=C(O)c1cc(Cl)nc(Cl)c1
growth inhibition [1]: -2.1%
growth inhibition [2]: 22%
growth inhibition [3]: 2.05%
growth inhibition [4]: -26.2%
growth inhibition [5]: 17.4%
growth inhibition [6]: -14.8%

C=CC(Cl)OC(=O)C(C)O (stereo unspecified)
growth inhibition [1]: 16.5%
growth inhibition [2]: 20.2%
growth inhibition [3]: 15.2%
growth inhibition [4]: 11.3%
growth inhibition [5]: 1.55%
growth inhibition [6]: 6.4%

CNC(=O)N1CN(c2ccccc2)C2(CCN(Cc3ccccc3)CC2)C1=O
growth inhibition [1]: -29.4%
growth inhibition [2]: -15.8%
growth inhibition [3]: -15.9%
growth inhibition [4]: -2.8%
growth inhibition [5]: -10.4%
growth inhibition [6]: -4.1%

Cc1ccc(OP(=O)(Oc2ccc(C)cc2)Oc2ccc(C)cc2)cc1.Cc1ccc(OP(=O)(Oc2ccc(C)cc2)Oc2ccc(C)cc2)cc1.Cc1ccc(OP(=O)(Oc2ccc(C)cc2)Oc2ccc(C)cc2)cc1.Cc1ccc(OP(=O)(Oc2ccc(C)cc2)Oc2ccc(C)cc2)cc1.[O-][Cl+3]([O-])([O-])O.[Zn+2]
growth inhibition [1]: 3.45%
growth inhibition [2]: 9.9%
growth inhibition [3]: 0.55%
growth inhibition [4]: 6.45%
growth inhibition [5]: 5.1%
growth inhibition [6]: -21.9%

O=P(N=C=S)(N=C=S)N=C=S
growth inhibition [1]: 5.45%
growth inhibition [2]: 6.6%
growth inhibition [3]: 9.4%
growth inhibition [4]: -11.6%
growth inhibition [5]: 0.4%
growth inhibition [6]: -12.8%

CN(C)P(=O)(CC(O)c1ccccc1)N(C)C (stereo unspecified)
growth inhibition [1]: 18.6%
growth inhibition [2]: -2.05%
growth inhibition [3]: -14.5%
growth inhibition [4]: -8.05%
growth inhibition [5]: 8.5%
growth inhibition [6]: 10.9%

CC1CN1C(=O)NCCCCCCNC(=O)N1CC1C (stereo unspecified)
growth inhibition [1]: -17.7%
growth inhibition [2]: -0.2%
growth inhibition [3]: -2.95%
growth inhibition [4]: -38.7%
growth inhibition [5]: -5.55%
growth inhibition [6]: -28.6%

O=S(=O)(N=S(CCCl)CCCl)c1ccccc1
growth inhibition [1]: 8.3%
growth inhibition [2]: 11.3%
growth inhibition [3]: 24.3%
growth inhibition [4]: -7.95%
growth inhibition [5]: 21.4%
growth inhibition [6]: 21.4%

COc1ccc2c(c1)CC(CN1CCC3(CC1)C(=O)N(C)CN3c1ccccc1)O2 (stereo unspecified)
growth inhibition [1]: -24.6%
growth inhibition [2]: 0.95%
growth inhibition [3]: -19.7%
growth inhibition [4]: -27.4%
growth inhibition [5]: 0.45%
growth inhibition [6]: -9.8%

Cc1cccc(C)c1NC(=O)C(=O)C1C(=O)NC(=O)NC1=O
growth inhibition [1]: -45.5%
growth inhibition [2]: -2.6%
growth inhibition [3]: -6%
growth inhibition [4]: 15.8%
growth inhibition [5]: -17.1%
growth inhibition [6]: -31.9%

c1ccc(NNc2ccccc2)cc1
growth inhibition [1]: 8.5%
growth inhibition [2]: 1.7%
growth inhibition [3]: 0.95%
growth inhibition [4]: -14.1%
growth inhibition [5]: -6.15%
growth inhibition [6]: -5.65%

O=P(CCP(=O)(c1ccccc1)c1ccccc1)(c1ccccc1)c1ccccc1
growth inhibition [1]: -17.6%
growth inhibition [2]: -23.1%
growth inhibition [3]: -0.5%
growth inhibition [4]: 26.2%
growth inhibition [5]: 3.2%
growth inhibition [6]: 3.75%

COc1ccc(CN2CCCN(Cc3ccc(OC)cc3)C2c2ccc(N(CCCl)CCCl)cc2)cc1
growth inhibition [1]: 30.3%
growth inhibition [2]: 2.4%
growth inhibition [3]: 43.8%
growth inhibition [4]: 19.8%
growth inhibition [5]: -15.3%
growth inhibition [6]: 35.8%

Cc1cc(C)c(CCl)cc1CCl
growth inhibition [1]: 16.2%
growth inhibition [2]: -5.75%
growth inhibition [3]: 26.4%
growth inhibition [4]: -7%
growth inhibition [5]: -7.15%
growth inhibition [6]: 27.8%

Nc1cc(S(=O)(=O)O)cc2cc(S(=O)(=O)O)c(N=Nc3ccc([As]=O)cc3)c(O)c12 (stereo unspecified)
growth inhibition [1]: -11.1%
growth inhibition [2]: 15.3%
growth inhibition [3]: -9.3%
growth inhibition [4]: -4.55%
growth inhibition [5]: 6.05%
growth inhibition [6]: -5.3%

Oc1cc(N2CC2)c(O)cc1N1CC1
growth inhibition [1]: 12.8%
growth inhibition [2]: 13.9%
growth inhibition [3]: 11.2%
growth inhibition [4]: -42.6%
growth inhibition [5]: -1.75%
growth inhibition [6]: 11.4%

CC12CCC3C4CCC(=O)C=C4CCC3C1CC1CC(=O)OC12 (stereo unspecified)
growth inhibition [1]: -4.15%
growth inhibition [2]: 1%
growth inhibition [3]: 0.4%
growth inhibition [4]: -7.95%
growth inhibition [5]: 11.7%
growth inhibition [6]: -2.8%

CC1(c2cccc(N(CCCl)CCCl)c2)NC(=O)NC1=O (stereo unspecified)
growth inhibition [1]: 25.1%
growth inhibition [2]: 27.4%
growth inhibition [3]: 13.2%
growth inhibition [4]: 3.9%
growth inhibition [5]: 19.9%
growth inhibition [6]: 40.4%

O=C(Nc1cc(S(=O)(=O)O)cc2cc(S(=O)(=O)O)c(N=Nc3ccc([As](=O)(O)O)cc3)c(O)c12)c1ccc([N+](=O)[O-])cc1
growth inhibition [1]: 12.7%
growth inhibition [2]: 1.7%
growth inhibition [3]: -7.45%
growth inhibition [4]: -9.1%
growth inhibition [5]: -3.4%
growth inhibition [6]: 6.55%

CC(=O)Nc1ccc(-c2ccccc2)cc1
growth inhibition [1]: 39.7%
growth inhibition [2]: 24.8%
growth inhibition [3]: 46.6%
growth inhibition [4]: 17.9%
growth inhibition [5]: -0.5%
growth inhibition [6]: 32.9%

CC(=O)CC(C)=O.CC(=O)CC(C)=O.[O]=[V]
growth inhibition [1]: -60.2%
growth inhibition [2]: -58%
growth inhibition [3]: -57.8%
growth inhibition [4]: -153%
growth inhibition [5]: -54.6%
growth inhibition [6]: -53.2%
